Test results from PubChem BioAssay AID588855 (National Center for Advancing Translational Sciences (NCATS), 2011).
Out of some 410,000 compounds screened, about 5,000 (1.2%) were called active. Not shown: some 13% with an inconclusive outcome. The sample holds actives, similar compounds and a random draw of the others, so the mix is not that of the screen. Values without a mark were called inactive. The call rests on the fitted dose curve; in most records, active means well fitted inhibition curve with a large enough effect; inconclusive means small, poorly fitted or top-dose-only effect; inactive means no such curve, though single readings can be large or run the other way.

Test: qHTS for Inhibitors of TGF-b; further: nearly all actives have a fitted effect of over 65% in size
Conditions: HepG2 CAGA-GFP TGF-b/SMAD3 reporter, GFP fluorescence, 18 h, TGF-beta stimulated, 500 pg/mL final; series mostly up to 46.1 µM; activity, negative = inhibition: at the top concentration
Summary of the method: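 Read-out: total well GFP (ex488/em500-530) summed from mean per-cell fluorescence. Cells: HEPG2 CAGA-GFP, 1% FBS DMEM, 18 h at 37 degrees C with 500 pg/mL final TGF-beta. Unstimulated wells served as the full-inhibition control; stimulated DMSO wells = 0%.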
On the % scale 0 is the no-effect control and ±100 the full control effect; potency means the concentration at half of the fitted maximal effect.

Structure (SMILES) | Potency | activity, negative = inhibition [%]
CCOC(=O)c1cccc(C2=C(CNC(=O)c3ccncc3)[C@H]3CC[C@@H](C2)N3Cc2ccccc2)c1 | – | -12.1
O=C(Cc1ccccc1)N1CCN(C2CCCCCC2)CC1 | – | 6.26
CCOP(=S)(OCC)SCOC(=O)NCC(=O)OC | – | -14.9
COC1C(O)C(C)OC(OC2CCC3(C=O)C(CCC4C3CCC3(C)C(C5=CC(=O)OC5)CCC43O)C2)C1O (configuration not stated) | 0.355 µM (active) | –
CCCCC(=O)N/N=C/c1c(O)n(CC)c(=S)n(CC)c1=O | 22.4 µM (active) | –
O=C(COC(=O)Cc1ccccc1)Nc1ccc(F)cc1 | – | -9.05
Cc1ccc(Oc2cnn(-c3ccccc3)c(=O)c2Br)cc1 | – | 27
c1cc2c(c(NC3=NCCCS3)c1)CCCC2 | – | 10.7
CN(C)CC1Oc2ccccc2OC1(O)c1ccccc1 (configuration not stated) | 2.82 µM (active) | –
CCCCCCCCCCCCn1ccc(=N)cc1 | 10 µM (active) | –
O=C(NCC1=C(c2ccc3ccccc3c2)C[C@@H]2CC[C@H]1N2Cc1ccco1)c1cccs1 | – | 0.825
O=c1c2ccccc2[nH]c(=S)n1-c1cccc(Cl)c1 | – | -2.46
O=P1(Oc2ccccc2)CC(O)C(O)C(COCc2ccccc2)O1 (configuration not stated) | – | -2.34
CCC1(CC(C)c2ccccc2)C(=O)NC(=O)NC1=O (configuration not stated) | – | -0.656
COc1ccc2c(c1)[C@]13CCCCC1C(C2)N(C)CC3 (some centres not stated) | – | -24.2
CC(=O)NCC1=C(c2ccc3ccccc3c2)C[C@@H]2CC[C@H]1N2Cc1ccco1 | – | 15.6
CNC(=S)N/N=C1\C2CN3CCN(C2)CC1(c1ccccc1)C3 | – | 3.41
CN(C)C(=O)Oc1ccc(NC(=O)N2CCOCC2)cc1 | – | -16.7
OC(Cn1c2ccccc2c2ccccc21)C[n+]1ccccc1 (configuration not stated) | – | -14.8
COc1ccc(C2NCc3ccc4c(c3-n3cccc32)OCO4)cc1OC (configuration not stated) | – | 17.7
CCOc1ccc(CNC(=O)c2cccc(Nc3nc4ccccc4n4nnnc34)c2)cc1OC | – | 63
Cc1cccc(-n2c(O)c(C=NC34CN5CN(CN(C5)C3)C4)c(=O)[nH]c2=O)c1 | – | 5.66
